# Laboratory results from the antibiotic and cytotoxicity screens of Wong et al. (2023).
# The campaign covered roughly 39,000 compounds. About 3,300 (8.5%) were called active. For the sample, actives were picked, then their nearest neighbours and some compounds at random.
# System: HepG2
# Assay: cytotoxicity call (relative viability < 0.9)
# Details: 10 µM
row,Compound,cytotoxicity call
1,C[C@@H]1CN([C@H](C)CO)C(=O)c2cc(NC(=O)Cc3ccccc3)ccc2O[C@@H](C)CCCCO[C@@H]1CN(C)S(=O)(=O)c1ccc(F)cc1,inactive
2,C[C@@H]1CN([C@H](C)CO)C(=O)Cc2cc(NC(=O)Nc3cccc4ccccc34)ccc2O[C@H]1CN(C)Cc1ccc(Oc2ccccc2)cc1,inactive
3,C[C@@H]1CCCCO[C@@H](CN(C)Cc2ccc(C(F)(F)F)cc2)[C@@H](C)CN([C@@H](C)CO)C(=O)c2cc(NS(=O)(=O)c3ccccc3)ccc2O1,active
4,C[C@H]1CCCCO[C@H](CN(C)C(=O)NC2CCCCC2)[C@@H](C)CN([C@@H](C)CO)C(=O)c2cc(NC(=O)Nc3ccc(F)cc3)ccc2O1,inactive
5,C/C=C/c1cccc(-c2nc(C(=O)NCc3ccc(OC)cc3)cc3c2[C@@H](CCO)N([S@](=O)C(C)(C)C)C3)c1,inactive
6,COc1ccc(S(=O)(=O)Nc2ccc3c(c2)C(=O)N([C@@H](C)CO)C[C@@H](C)[C@@H](CN(C)CC2CCCCC2)OCCCC[C@H](C)O3)cc1,active
7,CN(C)CCCNC(=O)C[C@@H]1CC[C@@H]2[C@H](COc3ccc(NC(=O)NC4CCCC4)cc3C(=O)N2C)O1,inactive
8,C[C@H](CO)N1C[C@H](C)[C@@H](CN(C)Cc2ccc(C(=O)O)cc2)Oc2c(NC(=O)Nc3ccc(C(F)(F)F)cc3)cccc2C1=O,inactive
9,C[C@@H]1CN([C@H](C)CO)S(=O)(=O)c2ccc(C#Cc3ccccc3F)cc2O[C@@H]1CN(C)C(=O)Cc1cccnc1,inactive
10,COCC(=O)N1C[C@]2(CCN(CC2)C(=O)CN2CCOCC2)c2c([nH]c3cc(ccc23)OC)[C@@H]1CO,inactive
11,C=CCN1C(=O)[C@@]2(O[C@@H](CCO)[C@H]([Si](C)(C)F)[C@H]2C)c2cc(N3C(=O)c4cccc5cccc3c45)ccc21,inactive
12,O=C(C[C@@H]1C=C[C@@H](NC(=O)c2cnccn2)[C@H](CO)O1)NCc1ccccc1F,inactive
13,O.OCC1OC(OC2C(CO)OC(O)C(O)C2O)C(O)C(O)C1O (centres undefined),active
14,C[C@H](CO)N1C[C@H](C)[C@H](CN(C)S(=O)(=O)c2ccc(Cl)cc2)Oc2ccc(NS(C)(=O)=O)cc2CC1=O,inactive
15,C[C@@H]1CN([C@H](C)CO)C(=O)c2cccc(NC(=O)Nc3ccc(C(F)(F)F)cc3)c2O[C@H]1CN(C)Cc1ccc(-c2ccccc2)cc1,inactive
16,COCC#Cc1ccc2c(c1)O[C@@H](CN(C)S(=O)(=O)c1ccc(C)cc1)[C@@H](C)CN([C@@H](C)CO)S2(=O)=O,inactive
17,C[C@@H]1CCCCO[C@@H](CN(C)S(=O)(=O)c2ccc(F)cc2)[C@@H](C)CN([C@@H](C)CO)C(=O)c2cc(NC(=O)Nc3cccc4ccccc34)ccc2O1,inactive
18,Cc1nc2c(cc1C(=O)NN)c(=O)n(C)c(=O)n2C,inactive
19,Cc1noc(C)c1NC(=O)N(C)C[C@@H]1Oc2c(NC(=O)Nc3ccc(C(F)(F)F)cc3)cccc2C(=O)N([C@@H](C)CO)C[C@H]1C,inactive
20,CC(=O)n1cc([C@@H]2C=C(C(=O)N3CCN(Cc4ccc5c(c4)OCO5)CC3)O[C@H](OCc3ccc(COC(=O)NCCCCCC(=O)NO)cc3)C2)c2ccccc21,inactive

row,Compound,cytotoxicity call
1,COc1ccc(S(=O)(=O)Nc2cccc3c2O[C@@H](CN(C)C(=O)Nc2c(C)noc2C)[C@H](C)CN([C@H](C)CO)C3=O)cc1,inactive
2,COCCNC(=O)[C@H]1[C@H](CO)[C@H]2Cn3c(cccc3=O)[C@@H]1N2S(=O)(=O)c1ccccc1C,inactive
3,COc1ccc(NC(=O)Nc2ccc3c(c2)C(=O)N([C@@H](C)CO)C[C@@H](C)[C@@H](CN(C)C(=O)Nc2ccc(C(F)(F)F)cc2)OCCCC[C@@H](C)O3)cc1,inactive
4,O=c1nc[nH]c2c1ncn2[C@@H]1O[C@H](CO)[C@@H](O)[C@H]1O,inactive
5,CN(C)c1ccc(C(=C2C=CC(=[N+](C)C)C=C2)c2ccc(N(C)C)cc2)cc1.[Cl-],active
6,COC(=O)CCCCCCC(=O)N/N=C/[C@H](O)[C@@H](O)[C@@H](O)[C@H](O)C(=O)O,inactive
7,C[C@@H]1CN([C@@H](C)CO)C(=O)Cc2cc(NC(=O)Cn3cnnn3)ccc2O[C@H]1CN(C)C(=O)NC1CCCCC1,inactive
8,C[C@@H]1CCCCO[C@@H](CN(C)S(=O)(=O)c2ccc(F)cc2)[C@H](C)CN([C@H](C)CO)C(=O)c2cc(NC(=O)Cc3ccccc3)ccc2O1,inactive
9,COc1ccc(COC[C@]23N=C4Sc5ccc([N+](=O)[O-])cc5C(=O)N4[C@H](c4ccccc4O2)[C@H]3CO[Si](C)(C)C(C)(C)C)cc1,inactive
10,COc1cccc(S(=O)(=O)N(C)C[C@@H]2Oc3cc(C#CCC(C)C)ccc3S(=O)(=O)N([C@@H](C)CO)C[C@@H]2C)c1,inactive
11,C[C@@H]1CN([C@H](C)CO)C(=O)Cc2cc(NS(=O)(=O)c3ccccc3)ccc2O[C@@H]1CN(C)S(C)(=O)=O,inactive
12,C[C@@H]1CN([C@@H](C)CO)S(=O)(=O)c2ccc(C#CCN(C)C)cc2O[C@H]1CN(C)Cc1ccc(F)cc1,inactive
13,C[C@@H]1CCCCO[C@@H](CN(C)C(=O)CCC(F)(F)F)[C@H](C)CN([C@H](C)CO)C(=O)c2cc(NC(=O)C3CCCCC3)ccc2O1,inactive
14,C[C@H](CO)N1C[C@H](C)[C@@H](CN(C)Cc2ccc3c(c2)OCO3)OCCCC[C@H](C)Oc2ccc(NC(=O)c3ccccc3)cc2C1=O,inactive
15,COc1cc(C=CC(=O)O)ccc1O,inactive
16,C[C@H](CO)N1C[C@H](C)[C@@H](CN(C)Cc2ccc(-c3ccccc3)cc2)Oc2ccc(NC(=O)Cn3cnnn3)cc2CC1=O,inactive
17,C[C@@H]1CN([C@@H](C)CO)C(=O)Cc2cc(NC(=O)Cn3cnnn3)ccc2O[C@@H]1CN(C)Cc1ccc(Oc2ccccc2)cc1,inactive
18,C[C@@H]1CN([C@@H](C)CO)S(=O)(=O)c2ccc(Br)cc2O[C@H]1CN(C)C(=O)C1CCCCC1,inactive
19,COc1ccc(NC(=O)Nc2ccc3c(c2)C(=O)N([C@H](C)CO)C[C@@H](C)[C@@H](CN(C)Cc2ccc(Oc4ccccc4)cc2)O3)cc1,inactive
20,C[C@@H]1CN([C@@H](C)CO)C(=O)c2cc(NC(=O)Cn3cnnn3)ccc2O[C@@H]1CN(C)Cc1ccc(C(=O)O)cc1,inactive

row,Compound,cytotoxicity call
1,S=C1SCN(Cc2ccccc2)CN1Cc1ccccc1,active
2,C[C@H](CO)N1C[C@H](C)[C@@H](CN(C)Cc2ccc(-c3ccccc3)cc2)OCc2ccccc2-c2c(n(C)c3ccccc23)C1=O,inactive
3,C[C@@H]1CN([C@H](C)CO)C(=O)Cc2cc(NC(=O)Cc3cn(C)c4ccccc34)ccc2O[C@@H]1CN(C)Cc1ccc(-c2ccccc2)cc1,active
4,COc1ccc(NC(=O)Nc2ccc3c(c2)C(=O)N([C@@H](C)CO)C[C@H](C)[C@@H](CN(C)S(=O)(=O)c2cccs2)OCCCC[C@@H](C)O3)cc1,active
5,C[C@H](CO)N1C[C@H](C)[C@@H](CN(C)C(=O)c2ccccc2)OCCCC[C@H](C)Oc2ccc(NC(=O)CCC(F)(F)F)cc2C1=O,inactive
6,CCCN(C)C[C@@H]1OCCCC[C@@H](C)Oc2ccc(NC(=O)Nc3ccc(C(F)(F)F)cc3)cc2C(=O)N([C@H](C)CO)C[C@@H]1C,active
7,CC1(C)C=Cc2c(c3c(c4c(=O)c(-c5ccc(O)c(O)c5)coc24)OC(C)(C)CC3)O1,active
8,CC(=O)NCCCS(=O)(=O)O,inactive
9,C[C@@H]1CN([C@@H](C)CO)C(=O)c2cc(NC(=O)Nc3ccc4c(c3)OCO4)ccc2O[C@@H](C)CCCCO[C@@H]1CN(C)S(=O)(=O)c1cccs1,inactive
10,C[C@H]1CN([C@@H](C)CO)C(=O)c2cccc(NC(=O)C3CC3)c2O[C@@H]1CN(C)C(=O)NC1CCCCC1,inactive
11,CO[C@@H]1[C@H](O)[C@@H](CO)O[C@H]1n1cc(C)c(N)nc1=O,inactive
12,CC[C@H](C)[C@H]1O[C@]2(C=C[C@@H]1C)C[C@@H]1C[C@@H](C/C=C(\C)[C@@H](O[C@H]3C[C@H](OC)[C@@H](O[C@H]4C[C@H](OC)[C@@H](NC(C)=O)[C@H](C)O4)[C@H](C)O3)[C@@H](C)/C=C/C=C3\CO[C@@H]4[C@H](O)C(C)=C[C@@H](C(=O)O1)[C@]34O)O2,active
13,O=C(Nc1ccc(C(F)(F)F)cc1)Nc1cccc(Cl)c1,active
14,CCCC#Cc1cnc2c(c1)C(=O)N([C@@H](C)CO)C[C@H](C)[C@@H](CN(C)S(=O)(=O)c1cccc(OC)c1)O2,inactive
15,C/C=C/c1ccc2c(c1)O[C@H](CN(C)Cc1ccc(C(=O)O)cc1)[C@@H](C)CN([C@@H](C)CO)S2(=O)=O,inactive
16,COc1ccc(NC(=O)N(C)C[C@@H]2Oc3ccc(NC(=O)CCCN(C)C)cc3C(=O)N([C@@H](C)CO)C[C@H]2C)cc1,inactive
17,C[C@@H]1CCCCO[C@H](CN(C)S(=O)(=O)c2cccs2)[C@H](C)CN([C@@H](C)CO)C(=O)c2cc(NC(=O)Nc3ccc(C(F)(F)F)cc3)ccc2O1,active
18,C[C@H]1O[C@@H](O[C@H]2[C@@H](O)C[C@H](O[C@H]3[C@@H](O)C[C@H](O[C@H]4CC[C@@]5(C)[C@H](CC[C@@H]6[C@@H]5CC[C@]5(C)[C@@H](C7=CC(=O)OC7)CC[C@]65O)C4)O[C@@H]3C)O[C@@H]2C)C[C@H](O)[C@@H]1O,active
19,CN(C)C(=O)C[C@@H]1C=C[C@H](NC(=O)C2CC2)[C@@H](CO)O1,inactive
